Measurements: the supplement of paper PMC12494721
Structures can show the parent of a compound that is named as a salt.

Tests used:
Conditions in all cases: 20 µM; incubation time: 27 h, anaerobic, 37 °C;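 for the amine columns active = adjusted P below 0.05 in both replicates with a change the same way and a mean fold change under 0.8 or over 1.25; inactive = the rest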
[1] = system: Clostridium sporogenes DSM 1664; assay: growth (OD595) fold change vs plate DMSO controls (fold change (ratio)); higher = more growth
How it was run: (§1)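 Shaken 96-well cultures in mGAM, grown anaerobically for 27 h at 37 °C, were read at 595 nm. OD came from blank-subtracted readings, corrected for background with 20 µM compound solutions in water and scaled by a calibration factor of 5. Growth is the fold change versus the plate's median DMSO control. Values average 2 biological replicates, and any fold change above 1.5 is NA.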

Escherichia coli IAI1 [2] = assay: as above
How it was run: as §1

[3] = system: Klebsiella aerogenes DSM 30053; assay: as above
How it was run: as §1

[4] = system: Ruminococcus gnavus DSM 108212; assay: as above
How it was run: as §1

[5] = system: Klebsiella aerogenes DSM 30053; assay: fold change of Histamine concentration vs plate DMSO controls (fold change (ratio)); higher = more amine produced, active = hit call of the paper (significant change in both replicates, either direction)
How it was run: (§2)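 Anaerobic mGAM cultures of four gut bacterial strains were grown at 37 °C for 27 h in 80 µL wells, starting at OD 0.1 before 1:1 dilution. Compounds were at 20 µM final (sweeteners 50 µM). Whole cultures were extracted with cold acetonitrile/methanol containing 0.1% formic acid and centrifuged. Amines were quantified by LC–triple-quadrupole MS (dynamic MRM) against external calibration curves and drift-corrected within batch. Each value is the fold change versus plate DMSO controls, averaged over 2 biological replicates.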

[6] = system: Clostridium sporogenes DSM 1664; assay: fold change of Tryptamine concentration vs plate DMSO controls (fold change (ratio)); higher = more amine produced, active = hit call of the paper (significant change in both replicates, either direction)
How it was run: as §2

[7] = system: Ruminococcus gnavus DSM 108212; assay: as above
How it was run: as §2

Escherichia coli IAI1 [8] = assay: fold change of Putrescine concentration vs plate DMSO controls (fold change (ratio)); higher = more amine produced, active = hit call of the paper (significant change in both replicates, either direction)
How it was run: as §2

[9] = system: Klebsiella aerogenes DSM 30053; assay: as above
How it was run: as §2

Escherichia coli IAI1 [10] = assay: fold change of Cadaverine concentration vs plate DMSO controls (fold change (ratio)); higher = more amine produced, active = hit call of the paper (significant change in both replicates, either direction)
How it was run: as §2

[11] = system: Klebsiella aerogenes DSM 30053; assay: as above
How it was run: as §2

[12] = system: Ruminococcus gnavus DSM 108212; assay: fold change of 2-Phenylethylamine concentration vs plate DMSO controls (fold change (ratio)); higher = more amine produced, active = hit call of the paper (significant change in both replicates, either direction)
How it was run: as §2

SMILES | growth [1] | growth (Escherichia coli IAI1 [2]) | growth [3] | growth [4] | fold change of Histamine concentration [5] | fold change of Tryptamine concentration [6] | fold change of Tryptamine concentration [7] | fold change of Putrescine concentration (Escherichia coli IAI1 [8]) | fold change of Putrescine concentration [9] | fold change of Cadaverine concentration (Escherichia coli IAI1 [10]) | fold change of Cadaverine concentration [11] | fold change of 2-Phenylethylamine concentration [12]
CCC(COC(=O)c1cc(OC)c(OC)c(OC)c1)(c1ccccc1)N(C)C (configuration not stated) [Trimebutine] | 0.842 | 0.979 | 0.999 | 0.868 | 0.944 (inactive) | 0.936 (inactive) | 1.06 (inactive) | 0.928 (inactive) | 1.01 (inactive) | 0.997 (inactive) | 1.01 (inactive) | 1.04 (inactive)
CN1C[C@H](CNC(=O)OCc2ccccc2)C[C@@H]2c3cccc4c3c(cn4C)C[C@H]21 [Metergoline] | 1.1 | 1.09 | 1.03 | 1.03 | 0.987 (inactive) | 0.943 (inactive) | 0.94 (inactive) | 1.04 (inactive) | 0.996 (inactive) | 1.08 (inactive) | 1 (inactive) | 0.967 (inactive)
CS(=O)(=O)c1ccc(C(=O)C2C(=O)CCCC2=O)c([N+](=O)[O-])c1 | 1.1 | 1.02 | 1 | 1.02 | 1.02 (inactive) | 0.928 (inactive) | 1 (inactive) | 0.929 (inactive) | 0.946 (inactive) | 0.973 (inactive) | 1.08 (inactive) | 0.999 (inactive)
COc1ncc(F)c2nc(S(=O)(=O)Nc3c(F)cccc3F)nn12 | 1.08 | 0.984 | 1.08 | 1.15 | 0.874 (inactive) | 1.04 (inactive) | 0.984 (inactive) | 1.01 (inactive) | 0.997 (inactive) | 0.998 (inactive) | 1.03 (inactive) | 0.993 (inactive)
COC[C@@H](NC(C)=O)C(=O)NCc1ccccc1 [Lacosamide] | 1.07 | 1.01 | 1.06 | 0.96 | 1.08 (inactive) | 1 (inactive) | 1.04 (inactive) | 1.01 (inactive) | 1.02 (inactive) | 1 (inactive) | 1 (inactive) | 1.07 (inactive)
CCSC(C)CC1CC(=O)C(/C(CC)=N/OC/C=C/Cl)=C(O)C1 (mixture of isomers) | 0.928 | 1.04 | 0.988 | 0.939 | 1.02 (inactive) | 1.01 (inactive) | 1.03 (inactive) | 1.02 (inactive) | 0.996 (inactive) | 1 (inactive) | 1.01 (inactive) | 0.99 (inactive)
C[C@]12CCC(=O)C=C1C=C[C@@H]1[C@@H]2CC[C@@]2(C)[C@H]1CC[C@@]2(O)CCC(=O)O [Canrenoic acid potassium salt] | 1.1 | 1 | 1.02 | 0.902 | 0.964 (inactive) | 1.05 (inactive) | 1.06 (inactive) | 1.02 (inactive) | 0.98 (inactive) | 0.997 (inactive) | 0.996 (inactive) | 1.09 (inactive)
CC1(C)C(C=C(Cl)Cl)C1C(=O)OCc1cccc(Oc2ccccc2)c1 (mixture of isomers) | 0.957 | 0.993 | 1 | 1.07 | 1.01 (inactive) | 1.05 (inactive) | 1.03 (inactive) | 1.04 (inactive) | 0.995 (inactive) | 1.06 (inactive) | 1 (inactive) | 1.02 (inactive)
COc1ccc(C(=O)N2CCCC2=O)cc1 [Aniracetam] | 0.932 | 0.978 | 1.04 | 0.771 | 0.853 (inactive) | 1.09 (inactive) | 1.03 (inactive) | 0.929 (inactive) | 0.976 (inactive) | 1.02 (inactive) | 1.01 (inactive) | 1.03 (inactive)
c1cc2c3c(cccc3c1)CC2 [Acenaphthene] | 1.04 | 1.01 | 0.974 | 0.995 | 1.04 (inactive) | 0.986 (inactive) | 1.01 (inactive) | 1.02 (inactive) | 1.02 (inactive) | 1.03 (inactive) | 0.982 (inactive) | 1.05 (inactive)
CC(C)OC(=O)Nc1cccc(Cl)c1 | 1.05 | 1.04 | 1.05 | 0.957 | 0.972 (inactive) | 0.989 (inactive) | 1.02 (inactive) | 0.987 (inactive) | 0.984 (inactive) | 0.927 (inactive) | 1.01 (inactive) | 1.06 (inactive)
CC(=O)O[C@H]1C[C@H](O[C@H]2[C@@H](O)C[C@H](O[C@H]3[C@@H](O)C[C@H](O[C@H]4CC[C@@]5(C)[C@H](CC[C@@H]6[C@@H]5C[C@@H](O)[C@]5(C)[C@@H](C7=CC(=O)OC7)CC[C@]65O)C4)O[C@@H]3C)O[C@@H]2C)O[C@H](C)[C@H]1O[C@@H]1O[C@H](CO)[C@@H](O)[C@H](O)[C@H]1O [Lanatoside C] | 1.01 | 0.957 | 0.998 | 1.12 | 0.992 (inactive) | 0.962 (inactive) | 1.07 (inactive) | 1.09 (inactive) | 0.991 (inactive) | 1.02 (inactive) | 0.996 (inactive) | 1.1 (inactive)
CC1=NNC(=O)N(/N=C/c2cccnc2)C1 | 1.04 | 0.951 | 0.97 | 1.03 | 1.03 (inactive) | 1.02 (inactive) | 1.01 (inactive) | 0.906 (inactive) | 0.945 (inactive) | 1.08 (inactive) | 0.99 (inactive) | 1.02 (inactive)
CCCCN(CCCC)SN(C)C(=O)Oc1cccc2c1OC(C)(C)C2 | 1.06 | 1.03 | 1.01 | 0.993 | 1.01 (inactive) | 0.965 (inactive) | 1.01 (inactive) | 1.05 (inactive) | 1.02 (inactive) | 1.03 (inactive) | 0.998 (inactive) | 0.987 (inactive)
COCc1cnc(C2=NC(C)(C(C)C)C(=O)N2)c(C(=O)O)c1 (configuration not stated) | 1.1 | 1.04 | 0.971 | 0.967 | 1.03 (inactive) | 1.11 (inactive) | 1.17 (inactive) | 0.961 (inactive) | 0.797 (inactive) | 0.852 (inactive) | 1.06 (inactive) | 1.43 (inactive)
N[C@@H]1C[C@H]1c1ccccc1 [Tranylcypromine hydrochloride] | 1.05 | 0.992 | 1.03 | 1.02 | 1.1 (inactive) | 0.972 (inactive) | 0.964 (inactive) | 1.01 (inactive) | 1.03 (inactive) | 1.03 (inactive) | 0.995 (inactive) | 0.928 (inactive)
CN(C)[C@@H]1C(=O)C(C(N)=O)=C(O)[C@@]2(O)C(=O)C3=C(O)c4c(O)ccc(Cl)c4[C@@](C)(O)[C@H]3C[C@@H]12 [Chlortetracycline hydrochloride] | 0.00816 | 0.064 | 0.0706 | 0.431 | 0.0679 (active) | 0.0172 (active) | 0.302 (active) | 0.253 (active) | 0.47 (inactive) | 0.146 (active) | 0.483 (inactive) | 0.271 (active)
O=C(Nc1ccc(F)cc1F)c1cccnc1Oc1cccc(C(F)(F)F)c1 | 0.931 | 1.02 | 1.03 | 0.965 | 1.01 (inactive) | 0.987 (inactive) | 0.983 (inactive) | 1.01 (inactive) | 0.995 (inactive) | 1.03 (inactive) | 0.993 (inactive) | 0.987 (inactive)
CN/C(=N/CC1CCOC1)N[N+](=O)[O-] (configuration not stated) | 1.07 | 1 | 1.01 | 1.03 | 1.03 (inactive) | 0.993 (inactive) | 1.01 (inactive) | 1.03 (inactive) | 1.02 (inactive) | 0.992 (inactive) | 0.999 (inactive) | 0.994 (inactive)
CN1[C@@H]2CC[C@H]1C[C@@H](OC1c3ccccc3CCc3ccccc31)C2 [Deptropine citrate] | 0.826 | 1 | 0.992 | 0.954 | 1.06 (inactive) | 1.17 (inactive) | 0.877 (inactive) | 1.04 (inactive) | 1.02 (inactive) | 1.11 (inactive) | 0.999 (inactive) | 0.928 (inactive)
Nc1nc(N)nc(NC2CC2)n1 [Cyromazine] | 1.07 | 1.02 | 1.01 | 1.03 | 0.979 (inactive) | 1.02 (inactive) | 0.995 (inactive) | 1.02 (inactive) | 1.03 (inactive) | 0.979 (inactive) | 1 (inactive) | 1 (inactive)
CCCC(C)C1(CC)C(=O)NC(=O)NC1=O (configuration not stated) [Pentobarbital] | 1.06 | 1.08 | 0.979 | 0.814 | 1.07 (inactive) | 0.993 (inactive) | 1.02 (inactive) | 1.1 (inactive) | 1.02 (inactive) | 1.01 (inactive) | 0.988 (inactive) | 1.04 (inactive)
C[C@]12CC[C@@H]3c4ccc(OC(=O)N(CCCl)CCCl)cc4CC[C@H]3[C@@H]1CC[C@@H]2O [Estramustine] | 0.804 | 0.998 | 0.983 | 1.24 | 0.899 (inactive) | 0.616 (active) | 0.949 (inactive) | 1.01 (inactive) | 1.01 (inactive) | 1.05 (inactive) | 1.04 (inactive) | 0.928 (inactive)
CC(C)(C)c1ccc(CSc2cnn(C(C)(C)C)c(=O)c2Cl)cc1 | 0.838 | 0.995 | 1.01 | 1.13 | 1 (inactive) | 1.02 (inactive) | 0.997 (inactive) | 0.97 (inactive) | 1.01 (inactive) | 1.04 (inactive) | 1 (inactive) | 0.948 (inactive)
CCCCCCCCCCCCN=C(N)N | 1.1 | 0.995 | 1.02 | 1.19 | 1.03 (inactive) | 0.927 (inactive) | 0.896 (inactive) | 1.01 (inactive) | 1.06 (inactive) | 0.951 (inactive) | 1.03 (inactive) | 0.893 (inactive)
CN[C@@H]1[C@@H](O)[C@@H](O[C@@H]2[C@@H](O)[C@H](O[C@H]3O[C@H](CN)CC[C@H]3N)[C@@H](N)C[C@H]2N)OC[C@]1(C)O.CN[C@@H]1[C@@H](O)[C@@H](O[C@@H]2[C@@H](O)[C@H](O[C@H]3O[C@H]([C@@H](C)N)CC[C@H]3N)[C@@H](N)C[C@H]2N)OC[C@]1(C)O.CN[C@@H]1[C@@H](O)[C@@H](O[C@@H]2[C@@H](O)[C@H](O[C@H]3O[C@H]([C@@H](C)NC)CC[C@H]3N)[C@@H](N)C[C@H]2N)OC[C@]1(C)O [Gentamicine sulfate] | 1.12 | 1.03 | 0.994 | 1.16 | 0.948 (inactive) | 0.703 (inactive) | 1.08 (inactive) | 1.02 (inactive) | 1.02 (inactive) | 1.02 (inactive) | 1.05 (inactive) | 1.16 (inactive)
